# Screening results (PubChem BioAssay)
# Pf Dd2 inh: qHTS Primary assay for Inhibitors of Plasmodium falciparum Dd2 growth in vitro; P. falciparum Dd2 growth, SYBR Green, 72 h; Potency, µM (series often up to 28.9 µM), usual class: inhibitors; 120,000 compounds, 4.3% hits; AID 1347417, 2020; active means well fitted inhibition curve with a large enough effect; further: nearly all actives have a fitted effect of over 65% in size
#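 Readout: SYBR Green fluorescence, 485 nm excitation, 535 nm emission, after ~16 h lysis at 37C. Before that, Dd2-infected red cells (2.5% hematocrit) grew 72 h with compound, 29 uM top final concentration.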
# Hits are given with their value; - = inactive; [ ] = remark or other dose. This is one part of a sample in which hits are shown more often than they occur.
SMILES,Pf Dd2 inh
COCCc1nncn1C1CCN(S(=O)(=O)c2ccc(Cl)c(C)c2)CC1,-
CC(C)NC(=O)c1ccc(-c2nnc3ccc(NC(=O)C4CCC4)cn23)cc1,4µM
Cc1noc(-c2ccc(C(C)(C)C)cc2)c1C(=O)NCc1ccc(F)cc1F,-
COc1cccc(C(=O)NCC2CCCN(Cc3nc4ccccc4[nH]3)C2)c1OC (centres undefined),-
O=C(C1CCCC1)N1CCC(CCOc2ccccc2F)C1 (centres undefined),-
CCCCN(C)S(=O)(=O)c1ccc(C(=O)Nc2sc3c(c2C(=O)OCC)CCN(C(C)C)C3)cc1,6.3µM
CNC(=O)N1CCC(C2CCN(C(=O)c3cn[nH]c3)C2)CC1 (centres undefined),-
Cc1ccn2c(Nc3ccc4c(c3)OCO4)c(-c3ccc(N(C)C)cc3)nc2c1,13µM
O=C1Cc2c(-c3cccc(C(F)(F)F)c3)n[nH]c2CN1Cc1ccccc1,-
O=C(O)c1ccc2c(c1)N(C(=O)c1ccc(F)cc1)CC2,-
Cc1ccccc1[C@H]1C[C@@H](O)[C@@H](O)[C@@H]1NC(=O)c1cccnc1,-
CCCCn1c(COc2cccc(OC)c2)nc2ccccc21,-
CN(C(=O)Cn1nc2n(c1=O)CCCCC2)C1CCCCC1,-
CCOc1ccccc1C(=O)N1CCC(Oc2nccnc2N(C)C)C1 (centres undefined),-
O=C(Cn1nc2c(cc1=O)CCCC2)NC1CCN(Cc2ccc(F)cc2)CC1,-
Cc1nn(-c2ccc(F)cc2)c(Oc2ccc(F)cc2F)c1CCC(=O)NCc1ccco1,-
Cc1ccc(Nc2c(-c3ccsc3)nc3cccc(C)n23)cc1,-
CC(C)(C)c1ccc2c(c1)N(CC(=O)NCCCN1CCN(c3ccccc3F)CC1)C(=O)CO2,-
O=C(Nc1cccc(-c2nc3ccccc3o2)c1)c1cc([N+](=O)[O-])ccc1N1CCOCC1,8.9µM
O=C(CN1C(=O)CCC1=O)N1CCCCCCn2c(nnc2-c2ccc(F)cc2)CC1,-
Cc1ccc(NC(=O)Cn2c(=O)n(Cc3ccco3)c(=O)c3ccccc32)c(C)c1,-
CCN1CCN(CCNC(=O)C2CCCCC(=O)N2Cc2ccccc2)CC1 (centres undefined),-
Cc1noc([C@@H]2CN(C(=O)c3occc3C)C[C@H]2COCC2CC2)n1,-
O=C1c2cnc(-c3cccc(CO)c3)nc2OCCN1c1cccc(C(F)(F)F)c1,14µM
O=C(CCCc1nc(-c2ccccc2)no1)Nc1cc(C(F)(F)F)cc(C(F)(F)F)c1,-
SMILES,Pf Dd2 inh
Cc1noc(-c2cccc(OC3CN(S(=O)(=O)c4c(C)noc4C)C3)c2)n1,-[5.79 µM]
Fc1ccc(-c2cnc([C@@H]3COCCN3Cc3ccncc3)[nH]2)cc1,-
COC(=O)[C@@H]1Cc2ncn(C)c2CN1S(=O)(=O)Cc1ccccc1,-
Cc1ccc(C(=O)N2CC[C@H](N3CCOCC3)[C@H](CCCO)C2)cc1Cl,-
CN1CCN(c2cc(=O)c3ccnc(-c4cccc(CO)c4)c3o2)CC1,-
Cn1cccc1C(=O)NC1CCc2nn(C)c(=O)n2CC1 (centres undefined),-
Cc1cnc(CC2CCN(C(=O)C3CC3)C2)n1C(C)C (centres undefined),-
O=C(c1cc(-c2ccccc2)n[nH]1)N1CCc2c(nc(-c3ccc(F)cc3)[nH]c2=O)C1,-
Cn1cccc1CN1CC[C@@H]2C(=O)NCCCCCCN(Cc3ccncc3)[C@@H]2C1,6.31µM
CCOC(=O)c1sc(NC(=O)C(C)Sc2nc(-c3ccccc3)cc(C(F)(F)F)n2)c(C(=O)OC)c1C (centres undefined),0.71µM
COC(=O)c1scc(-c2ccc(C)cc2)c1S(=O)(=O)N1CCN(c2ccccc2F)CC1,11.2µM
COc1ccc(C(=O)NC(C(=O)N2CCCC2)C2CCN(C(=O)c3ccccc3)CC2)cc1 (centres undefined),-
Cc1cnc(C2CC2)n1CCNC(=O)c1cncn1C,-
CC(=O)c1ccc(NC(=O)CC2Nc3cccc4cccc(c34)NC2=O)cc1 (centres undefined),-
O=C(NC1CCN(c2cc(-c3ccc(Cl)cc3)[nH]n2)CC1)c1ccc2[nH]ccc2c1,-
COc1ccc(OC)c(CN2CC(Oc3ccccc3C(=O)NCc3ccccc3)C2)c1,1.8µM
O=C(CCc1c[nH]c2ccccc12)N1C[C@@H](CO)[C@H](c2ccccn2)C1,-
COc1cccc(CN2C(=O)OC3(CCN(C(=O)Cc4cccc(F)c4)CC3)C2(C)c2cccnc2)c1 (centres undefined),-
O=C(C[C@@H]1CCNC[C@@H]1Cc1cc(CSc2ccccc2)on1)NCCN1CCOCC1,-
CC(C)(C)OC(=O)N1CCC(c2c(C(=O)N3CCN(C(=O)c4ccco4)CC3)cnn2-c2ccccc2)CC1,-
COCc1noc(C2CCCCCN2C(=O)NCc2ccc(F)cc2)n1 (centres undefined),-
Cc1ccc(-c2cc(C(=O)N3CCCC3c3nncn3C(C)C)[nH]n2)cc1 (centres undefined),-
O=C(NC1CCCCC1)N1CCC(OC2CCN(Cc3ccccc3)CC2)CC1,-
CN1CCN(c2ccc(C(=O)N3CCC(n4cnnc4)CC3)cc2)CC1,-
CC1CCC(NC(=O)C2CCN(C(=O)c3ncn4c3COC(c3ccccc3)C4)CC2)CC1 (centres undefined),-
SMILES,Pf Dd2 inh
COc1ccc(NC(=O)c2c(-c3cnn(C)c3NCc3ccccc3)noc2C)cc1,-
CN1CCC2(CCC1=O)CN(C(=O)Cn1ncnn1)CCN2C (centres undefined),-
O=C1CCC2(CCN1Cc1ccccc1)CCN(S(=O)(=O)c1cccs1)CC2,-
COc1ccc(NC(=O)c2nnn(CC(=O)Nc3c(C)cc(C)cc3C)c2N)cc1OC,-
CCCCN(C)C(=O)c1cccc2c1CCN2C(=O)Nc1ccc(OC)cc1,14µM
O=C1CCN(Cc2cccc(F)c2)CCCC(c2nc(-c3cccnc3)no2)CCN1 (centres undefined),-
NCc1ccccc1-c1cnc2ccccc2c1,10µM
CS(=O)(=O)c1cnc(NCCCc2ccccn2)nc1C1CCCNC1 (centres undefined),-
Cc1cccc2nc(-c3ccccn3)c(Nc3ccc(F)cc3)n12,3.2µM
COc1ccccc1CNC(=O)CSc1ncc2c(n1)-c1ccc(Cl)cc1N(Cc1ccccc1)S2(=O)=O,-
CN(C)C(=O)N1CCN(c2ccc(C=O)cc2)C(=O)C1,-
Cc1ccc(C(=O)N2C[C@@H](F)C[C@H]2C(=O)N2CCCCC2)cc1F,-
COc1cc(=O)n2c(c1C(=O)Nc1ccc3c(c1)OCCO3)CCCC2,-
CC1=C[C@@H](CO)[C@H](C(C)C)C[C@H]1Cc1nnc(-c2ccc(N(C)C)cc2)o1,2µM
CCn1c(=O)n(CC)c2cc(N3CCCCC3)c(NC(=O)Nc3ccccc3C(F)(F)F)cc21,10µM
Cc1ccc(C(=O)NC2CCN(c3cc(-c4cccs4)[nH]n3)C2)cc1F (centres undefined),-
C#CCNC(=O)C[C@@H]1C[C@@H](C(C)C)[C@H](CNS(=O)(=O)c2cccc(C#N)c2)C=C1C,11.2µM
Cc1nonc1CN(C)C(=O)CC(c1ccccc1)c1cccc(Cl)c1 (centres undefined),-
CCN(CC)C(=O)c1sc2c(c1C)c(=O)n(CCc1ccccc1)c(=O)n2Cc1ccc(C)cc1,11.2µM
Cc1cnc(C(=O)N2[C@@H]3CC[C@H]2CC(NC(=O)c2ccc(F)cc2)C3)cn1 (some centres undefined),-
CCOc1ccc(Nc2nc(Nc3ccc(OCC)cc3)nc(N3CCOCC3)n2)cc1,-
CCOc1cccc(CNC(=O)C2CCN(C(=O)c3ncn4c3COC(c3ccccc3)C4)CC2)c1 (centres undefined),-
COCCn1c(C)nnc1-c1cc(-c2cccc(O)c2)ccn1,-
Cn1cc(C(=O)N2CCCCCCNC(=O)[C@@H]3C[C@@H](c4nc(Cc5ccccc5)no4)C[C@@H]32)cn1,-
O=C1CCN(C(=O)CCc2ccccc2)CCCC(c2nc(-c3ccccc3)no2)CCN1 (centres undefined),-
COc1ccc(NC(=O)Cn2c(=O)n(-c3cccc(C)c3)c(=O)c3c2cc(C)n3C)c(OC)c1,-
